Max response and Potency data for 34 molecules are collected here from PubChem BioAssay AID1645883 (National Center for Advancing Translational Sciences (NCATS), 2021).

The whole screen tested about 16,000 compounds, of which about 160 (1%) were called active. Another 8% or so got no clear call; they are omitted. Only a selection was taken, and actives are over-represented in it overall. A number with no mark means an inactive call. Calls follow the shape of the dose curve; as a rule, active = well fitted activation curve with a large enough effect; inconclusive = small, poorly fitted or top-dose-only effect; inactive = no such curve, though single readings can be large or run the other way.
% is scaled to controls: 0 for no effect and ±100 for the full control effect; potency is read from the fitted curve at half-maximal effect.

Chain of Rap guanine nucleotide exchange factor 3 (Homo sapiens) (O95398 whole entry, looked up): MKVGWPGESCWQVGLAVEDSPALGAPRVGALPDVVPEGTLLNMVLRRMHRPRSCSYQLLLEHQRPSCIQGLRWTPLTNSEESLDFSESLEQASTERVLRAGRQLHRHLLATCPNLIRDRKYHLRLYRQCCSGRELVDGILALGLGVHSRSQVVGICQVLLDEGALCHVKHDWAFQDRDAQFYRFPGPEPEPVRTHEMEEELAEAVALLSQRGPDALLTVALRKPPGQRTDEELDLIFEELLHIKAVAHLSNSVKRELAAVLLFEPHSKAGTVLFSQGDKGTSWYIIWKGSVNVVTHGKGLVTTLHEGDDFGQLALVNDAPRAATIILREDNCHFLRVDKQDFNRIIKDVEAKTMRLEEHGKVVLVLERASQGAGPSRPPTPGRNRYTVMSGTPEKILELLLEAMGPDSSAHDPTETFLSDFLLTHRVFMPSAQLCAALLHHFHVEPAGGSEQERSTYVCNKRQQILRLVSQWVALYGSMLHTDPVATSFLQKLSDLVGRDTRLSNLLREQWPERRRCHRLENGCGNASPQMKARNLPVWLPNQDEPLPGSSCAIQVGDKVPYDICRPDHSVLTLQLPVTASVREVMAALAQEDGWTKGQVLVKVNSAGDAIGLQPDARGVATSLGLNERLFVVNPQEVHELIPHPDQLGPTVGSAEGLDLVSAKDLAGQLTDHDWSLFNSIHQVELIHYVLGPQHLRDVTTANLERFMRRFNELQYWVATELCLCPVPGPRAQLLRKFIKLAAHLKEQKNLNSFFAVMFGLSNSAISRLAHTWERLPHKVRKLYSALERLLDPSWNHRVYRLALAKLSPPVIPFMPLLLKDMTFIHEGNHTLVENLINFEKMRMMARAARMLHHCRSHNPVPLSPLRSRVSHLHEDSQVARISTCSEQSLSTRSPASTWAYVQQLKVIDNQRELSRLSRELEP

This experiment addresses Rap guanine nucleotide exchange factor 3 (Homo sapiens) (UniProt O95398). The experiment can be described thus: Validation qHTS for agonist of cAMP-regulated guanine nucleotide exchange factor 3 (EPAC1). Also: nearly all actives have a fitted effect of over 70% in size. The settings on record: EPAC1 Rap1b BODIPY-GDP exchange, fluorescence; max response: stronger effect = higher value, percent of cAMP control response. The text has this:
Assay Provider (PI): Xiaodong Cheng Ph.D.
The University of Texas Medical Branch, […], TX
In multi-cellular eukaryotic organisms, the effects of cAMP are transduced by two ubiquitously-expressed intracellular cAMP receptors, the classic protein kinase A/cAMP-dependent protein kinase (PKA/cAPK) and the more recently discovered exchange protein directly activated by cAMP/cAMP-regulated guanine nucleotide exchange factor (EPAC/cAMP-GEF). Both PKA and EPAC are ubiquitously expressed in all tissues, and an increase in intracellular cAMP levels will lead to the activation of both PKA and EPAC. Therefore, careful dissections of the individual role and relative contribution of EPAC and PKA within the overall cAMP signaling in various model systems are critical for further elucidating the mechanism of cAMP signaling. To date no EPAC-specific antagonists and agonist, as well as isoform-specific agonists have been reported, and developing EPAC-specific pharmacological probes to determine the physiological functions that EPAC play in the overall cAMP-mediated signaling remains a major challenge within the research field. Furthermore, identified regulators of EPAC may lead to new mechanism-based therapeutic strategies specifically targeting the EPAC / cAMP-signaling components as EPAC has been implicated to play important roles in major human pathological conditions such as diabetes, heart disease, and cancer.
This qHTS will be used to screen the Molecular Libraries Small Molecule Repository (MLSMR) as a concentration-titration series using the NCGC unique quantitative screening (qHTS) platform to find activators for EPAC1. In addition, this assay will also be used as a counterscreen for the EPAC2 qHTS. This fluorescent based assay is developed and validated for EPAC1 that measures exchange using EPAC effector Rap1 complex with BODIPY-GDP, a GDP analog with a tethered fluorophores. Activators are identified by monitoring the change in fluorescence signal as the exchanged free BODIPY-GDP has a reduced fluorescence compared to Rap1-bound BODIPY-GDP. Increase in signal (activation) is the desired outcome for the EPAC1 agonist while no activity in this assay is desired for the EPAC2 agonist counterscreen.
[1] de Rooij, J., Zwartkruis, F. J., Verheijen, M. H., Cool, R. H., Nijman, S. M., Wittinghofer, A., and Bos, J.L. (1998) Nature 396, 474-477.
Briefly, three uL of reagents (100 nM EPAC1, 250 nM RAP1B-BODIPY-GDP, 50 uM GDP) were dispensed into a 1536-well Greiner black solid-bottom medium binding assay plate. Controls and test compounds (23 nL) were transferred to the plate via a Kalypsys pin tool equipped with a 1536-pin array. The plates were centrifuged at 1,000 rpm for 15 seconds followed by 5 minute incubation at room temperature. The assay plates were read at 5 minute intervals for 30 minutes in the ViewLux plate reader using 480nm excitation and 540nm emission filters. The results were normalized to the agonist positive control of 6.5 mM cAMP.
With `Fc1cccc(/C=N\N=C/c2cccc(F)c2)c1`, the max response is -1.27%.

Regarding `NCCCNCCCCN(CCCN)/[N+]([O-])=N/O`, the max response was -13.7%.

For the molecule `CN(Cc1ccco1)c1cc(-c2ccccc2C(F)(F)F)ncn1`, the max response is 17%.

Regarding `CC(O)(COc1ccccc1)c1ccc2c(c1)CN(Cc1cn[nH]c1-c1ccc(F)cc1)CCO2` (centres undefined), the max response was 6.27%.

Consider `COc1cc2c(cc1OC)CC(=O)N(CCCN(C)C[C@H]1Cc3cc(OC)c(OC)cc31)CC2`, for which the max response was 1.48%.

Take `CNc1nc(-c2ccccc2OC)nc2ccccc12`: the max response is 24.4%.

For the molecule `COc1ccc(-c2nc3cnc(OC)nc3n(Cc3ccc(F)cc3)c2=O)cc1`, the max response is -45.5%.

Regarding `CC(=O)OC1CCC2(O)CC1(C)CCC1C2CC1(C)C` (centres undefined), the max response is -18.2%.

For the molecule `O=C(Nc1ccc(O)cc1)c1ccccc1O`, the max response was 7.12%.

As to `CC(=O)OC[C@H]1O[C@@H](O[C@H]2[C@H](O)[C@@H](OC(=O)c3ccccc3C(=O)O)[C@H](O)O[C@@H]2COC(C)=O)[C@H](O)[C@@H](OC(=O)c2ccccc2C(=O)O)[C@@H]1O`, the max response is -29.6%.

Regarding `Cc1cc2nc3c(=O)[nH]c(=O)nc-3n(C[C@H](O)[C@H](O)[C@H](O)CO)c2cc1C`, the Potency is 100 µM (active).

With `O=C1NC(CC(=O)N2CCC(n3c(C4CCC4)nc4cccnc43)CC2)c2ccccc21` (centres undefined), the max response is 2.72%.

For the molecule `CC(=O)Nc1ccc(SC[C@H](Cc2ccccc2)N2CC[C@@H](C)CCC2=O)cc1`, the max response was -7.47%.

On to `CCCCC[C@H]1CN(C2CCCCC2)C(=O)[C@@H]1CC(=O)NCc1ccc(OC)cc1`, for which the max response is -76.4%.

As to `Cc1ccc(/C(=C/CN2CCCC2)c2ccccn2)cc1`, the max response was -20.9%.

Consider `COc1ccccc1CNc1cc(-c2ccccc2CN(C)C)ncn1`, for which the max response was -35.4%.

For the molecule `CCOC(=O)N1CCC(N2CCOc3ccc(CN4CCC(O)(c5cccnc5)CC4)cc3C2)CC1`, the max response is -5.78%.

As for `COc1cc2[nH]c(C)c(CCN3CCN(c4ccccc4)CC3)c2cc1OC`, the max response was 5.71%.

With `CC(C)NC(=O)N1CCCC2(CCN(C(=O)c3cccn3C)CC2)C1`, the max response is -48.1%.

Take `O=C1OC(C(O)CO)C(O)=C1O` (centres undefined): the max response was 21.1%.

Consider `CCCN(C/C=C\I)[C@@H]1CCc2cccc(O)c2C1`, for which the max response was -15.6%.

For the molecule `CC(=O)Oc1c2c(c3c(c1CC=C(C)C)O[C@@]14C(=CC5CC1C(C)(C)OC4(C/C=C(\C)C(=O)O)C5=O)C3=O)OC(C)(CCC=C(C)C)C=C2` (some centres undefined), the max response is -112%.

In the case of `NNc1nnc(Cc2ccncc2)c2ccccc12`, the max response was 17.7%.

For the molecule `Cc1cnc(C(=O)N2CCOc3ccc(CN4CCCC(C(=O)c5cccnc5)C4)cc3C2)[nH]1` (centres undefined), the max response was -8.53%.

Take `CCc1nc2cc(C(=O)NCC3CCS(=O)(=O)C3)cc(NC(=O)c3ccccc3OC)c2n1C` (centres undefined): the max response is -13.5%.

On to `O=C(NCCN1CCOCC1)c1cnn(-c2nccc(-c3cccs3)n2)c1C1CC1`, for which the max response was -10.9%.

In the case of `C=CC(C1=CC(=O)C=CC1=O)c1ccc(O)cc1` (centres undefined), the max response is 3.74%.

`O=c1c(CCc2ccccc2)nc2cncnc2n1C1CC1`: the max response is 26%.

With `COc1ccccc1CNc1ncncc1-c1cccnc1`, the max response is -29.8%.

Regarding `O=C(c1cc2ccccc2o1)N1CCN(Cc2ccccc2)CC1`, the max response is -2.2%.

For `O=C(O)C(O)[C@@](O)(Cc1ccc(O)cc1)C(=O)O` (some centres undefined), the max response is 6.44%.

`COc1ccccc1-c1cc(NCc2cccs2)ncn1`: the max response was -0.282%.

Turning to `CC1(C)[C@H](O[C@H]2O[C@H](C(=O)O)[C@@H](O)[C@H](O)[C@H]2O[C@@H]2O[C@H](C(=O)O)[C@@H](O)[C@H](O)[C@H]2O)CC[C@@]2(C)[C@H]1CC[C@]1(C)[C@H]2C(=O)C=C2[C@H]3C[C@@](C)(C(=O)O)CC[C@]3(C)CC[C@]21C`, the max response was 5.45%.

On to `Clc1ccccc1-c1cc(NCCN2CCOCC2)ncn1`, for which the max response was -6.13%.
